Consider 15 compounds from the antibiotic and cytotoxicity screens of Wong et al. (2023).

Screen size: about 39,000 compounds; about 3,300 (8.5%) were called active. This is one part of a sample in which actives are shown more often than they occur.

The test system of this assay is HepG2. Put plainly: cytotoxicity call (relative viability < 0.9). The note with it: 10 µM.
As to `C[C@@H]1CN([C@@H](C)CO)C(=O)c2cc(NC(=O)NC3CCCCC3)ccc2O[C@H]1CN(C)Cc1ccc(C(F)(F)F)cc1`, the cytotoxicity call was “inactive”. The same measure for `C[C@@H]1CN([C@H](C)CO)C(=O)Cc2cc(NC(=O)NC3CCCCC3)ccc2O[C@H]1CN(C)Cc1ccc(Cl)c(Cl)c1`: “inactive”. The same measure for `COc1cccc(-c2ccc3c(c2)O[C@@H](CN(C)C(=O)C2CC2)[C@@H](C)CN([C@@H](C)CO)S3(=O)=O)c1`: “inactive”. Consider `C[C@H](CO)N1C[C@H](C)[C@@H](CN(C)Cc2cccc3c2OCCCO3)OCc2cnnn2CCCC1=O`, for which the cytotoxicity call was “inactive”. On to `Nc1ncn([C@@H]2C[C@H](O)[C@@H](CO)O2)c(=O)n1`, for which the cytotoxicity call is “inactive”. In the case of `COc1ccc(NC(=O)N2C[C@@H](O)COC[C@@H]3O[C@@H](CC(=O)NCc4ccccc4OC)CC[C@H]32)cc1`, the cytotoxicity call is “inactive”. For the compound `COC(=O)CCCCCCC(=O)N/N=C/[C@H](O)[C@@H](O)[C@H](O)CO`, the cytotoxicity call was “inactive”. With `CC(=O)N(O)CCCCCNC(=O)CCC(=O)N(O)CCCCCNC(=O)CCC(=O)N(O)CCCCCN.CS(=O)(=O)O`, the cytotoxicity call was “active”. Regarding `C[C@H](CO)N1C[C@H](C)[C@@H](CN(C)C(=O)Nc2ccc3c(c2)OCO3)Oc2c(NC(=O)C3CCOCC3)cccc2C1=O`, the cytotoxicity call is “inactive”.

Turning to `COCCCNC(=O)[C@@]1(Cc2ccccc2I)c2ccccc2C(=O)N(Cc2ccccc2OC)[C@H]1c1ccc(CO)cc1`, the cytotoxicity call is “inactive”.

As for `C[C@H]1CN([C@@H](C)CO)C(=O)c2cc(NC(=O)Cn3cnnn3)ccc2O[C@@H]1CN(C)S(C)(=O)=O`, the cytotoxicity call was “inactive”. For `CNC(=O)[C@H]1C[C@H]2CCN(S(=O)(=O)N(C)C)C[C@H]2O1`, the cytotoxicity call is “inactive”. Take `CC1=C(C(=O)OCCN(Cc2ccccc2)c2ccccc2)[C@H](c2cccc([N+](=O)[O-])c2)C(P2(=O)OCC(C)(C)CO2)=C(C)N1`: the cytotoxicity call was “inactive”. Take `c1cc2c(cc1-c1nn[nH]n1)OCO2`: the cytotoxicity call is “inactive”. For `C[C@H]1CCCCO[C@H](CN(C)C(=O)Nc2ccc(C(F)(F)F)cc2)[C@@H](C)CN([C@@H](C)CO)C(=O)c2cc(NC(=O)Nc3ccc(C(F)(F)F)cc3)ccc2O1`, the cytotoxicity call was “active”.
